Screens from PubChem.
This is a sample that favours compounds with a hit; in the whole collection about 19% have one here.
Chronic BCR inh: inhibitors of chronic active B-cell receptor signaling; ABC-DLBCL IkBa-CBG/CBR reporter, luminescence ratio, 4 h; Potency, µM (top dose mostly 46.1 µM), inactives show at the top dose activity change, negative = inhibition, hits mostly inhibitors; 340,000 compounds, 0.05% hits; AID 493014; active = well fitted inhibition curve with a large enough effect in the signal ratio, with a control signal flat, not every such curve was filed as active; inconclusive = small, poorly fitted or top-dose-only effect, or effect the other way, or a change in a side signal; the % refers to the signal ratio;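 note: potency is the fitted concentration of half-maximal effect; plate controls were basal doxycycline-induced cells for no effect and cells given 10 µM MG132 for full effect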
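TMD8 human ABC-DLBCL cells with doxycycline-inducible IκBα–green luciferase fusion and unfused red luciferase, in 0.5% FBS medium; compounds up to 46 uM, 4 h at 37C. Green/red luminescence ratio, filter-overlap corrected, fitted to concentration-response curves.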
IL-1B inflam inh: blocks inflammasome-driven IL-1 beta release | activity change, % at 57.5 µM | THP-1 LPS/ATP IL-1B secretion, AlphaLISA, 16 h; active compounds read low | 360,000 compounds, 4.7% hits; in the data active = activity change below about -50%; inconclusive = mostly about -30% to -49%; note: % is set by controls: 0 for no effect and ±100 for the full control effect
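THP-1 cells pretreated 1 hr with compounds (up to 57.5 uM final), then stimulated with LPS (250 ng/mL final) plus ATP (1.25 mM final); secreted IL-1B measured by AlphaLISA after 16 hr, decreased signal indicating inhibition.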
DT40 TDP1 no CPT: qHTS for Inhibitors of human tyrosyl-DNA phosphodiesterase 1 (TDP1): qHTS in cells in absence of CPT. DT40 Tdp1-/- hTDP1 cells, no CPT, ATP luminescence, 48 h. Potency, µM (series often up to 46.2 µM), without a hit: top-dose activity change, negative = growth inhibition, usual class: inhibitors. 420,000 compounds, 15% hits. AID 686978, 2013; note: potency is the fitted concentration of half-maximal effect; % is set by controls: 0 for no effect and ±100 for the full control effect; nearly all actives have a fitted effect of over 55% in size
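Chicken DT40 Tdp1-/- cells stably complemented with human TDP1 were seeded at 400 cells/well with DMSO in place of 20 nM camptothecin. After compound pinning, cells grew at least 48 hr at 37 °C; viability read by CellTiter-Glo luminescence.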
DT40 TDP1 CPT: growth inhibition of DT40 Tdp1-/-;hTDP1 cells with camptothecin (screen for TDP1 inhibitors) | chicken DT40 Tdp1-/-;hTDP1 cells + 20 nM CPT, ATP luminescence, 48 h | Potency, µM (titrated, usually from 46.2 µM), for the others: at the top dose activity change, negative = growth inhibition, usual class: inhibitors | 420,000 compounds, 12% hits; note: potency is the fitted concentration of half-maximal effect; % is set by controls: 0 for no effect and ±100 for the full control effect; nearly all actives have a fitted effect of over 55% in size
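Cell growth measured by CellTiter-Glo luminescence after a minimum 48 h, 37 C compound exposure with 20 nM CPT in Tdp1-knockout DT40 cells stably expressing hTDP1, seeded 400/well; qHTS titration format.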
SW480 rerep: inducers of DNA re-replication in SW480 colon cancer cells; SW480 DNA re-replication, Hoechst DNA content imaging, 48 h; Potency, µM (top dose mostly 46.1 µM), inactives show at the top dose re-replication activation, actives largely listed as activators; 340,000 compounds, 1.8% hits; AID 624297; note: potency is the fitted concentration of half-maximal effect; % of control where 0% means no effect; nearly all actives have a fitted effect of over 55% in size
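Hoechst fluorescence of nuclei (405 nm excitation, 500-530 nm emission) measured by plate-scanning imager after 48 hr compound exposure at 37 C; re-replication scored as increased number of nuclei with elevated intensity.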
MCF10A rerep: inducers of DNA re-replication in MCF 10A breast cells; AID 624296; 350,000 compounds, 2.9% hits; Potency, µM (titrated, usually from 46.1 µM), inactives show top-dose activity, positive = re-replication, most hits filed as activators; MCF 10A DNA re-replication, Hoechst nuclear intensity, 48 h; note: potency is the fitted concentration of half-maximal effect; % of control where 0% means no effect; nearly all actives have a fitted effect of over 50% in size
Active calls of the source: *; ? = inconclusive; · = no result shown; [ ] = dose if it differs, or a comment. Unless noted, calls come from the whole dose curve; as a rule, active = well fitted curve in the direction sought with a large enough effect; inconclusive = small, poorly fitted or top-dose-only effect, or another doubt; inactive = no such curve, though single readings can be large; an effect the other way counts as inactive or inconclusive.

SMILES | Chronic BCR inh | IL-1B inflam inh | DT40 TDP1 no CPT | DT40 TDP1 CPT | SW480 rerep | MCF10A rerep
C/C(=N/NC(=O)CN1CCN(S(=O)(=O)c2ccc(C)cc2)CC1)c1ccco1 | 3.8% | 58.5 | 0.3% | -0.9% | -19.1% | 0.5%
CC1CC(C)CN(C(=O)CSc2nnc(-c3ccco3)o2)C1 (centres undefined) | 2.6% | ? | -11.1% | -3.5% | -5.4% | 28.5%
CS(=O)(=O)c1nc(S(=O)(=O)c2ccc(Cl)cc2)c(N2CCOCC2)s1 | -5.7% | -76.3* | ? | ? | -18.8% | 2.4%
Cc1ccc(C(=O)Nc2nc3ccc(S(C)(=O)=O)cc3s2)o1 | ? | 3.0 | 11.6µM* | 10.3µM* | -5.9% | 6.8%
CCCN(CC(=O)Nc1ccc(F)c(F)c1F)C(=O)CN1C(=O)NC2(CCCCC2)C1=O | · | -0.1 | -20.7% | -1.0% | -5.0% | -0.3%
O=C(CN1CCCCCC1)Nc1ccccc1C(=O)Nc1ccccc1 | ? | -8.9 | ? | ? | 1.8% | 8.0%
COc1ccc(C2=Nn3c(nnc3-c3ccccc3OC)SC2)cc1OCC1CC1 | ? | · | · | · | 2.31µM* | ?
Cc1oc(-c2cccc(Br)c2)nc1CN1CCC(C(=O)NCc2ccccc2)CC1 | 25.5% | · | ? | 18.4µM* | · | ·
CC(=O)N1CCc2cc(S(=O)(=O)NCCC(=O)NCCc3ccc(Cl)cc3)ccc21 | -7.1% | -6.4 | ? | 16.4µM* | -3.6% | 3.5%
COC(=O)c1c(SCC(=O)Nc2cc(F)ccc2F)[nH]c2ccc(C)cc2c1=O | · | · | 8.2µM* | 8.2µM* | · | ·
Cc1ccc([C@H]2C[C@@H](n3cc(COC(=O)c4ccccc4)nn3)[C@H](O)CN2Cc2cccs2)cc1 | · | 8.4 | 20.6µM* | ? | · | ·
COc1ccc(C(=O)CNc2ccccc2C#N)cc1 | 10.1% | -9.5 | 20.6µM* | ? | -0.4% | 15.1%
Oc1c(C(c2ccc(Cl)cc2)N2CCC3(CC2)OCCO3)sc2nc(-c3ccco3)nn12 (centres undefined) | -4.0% | · | -19.7% | -17.6% | · | ·
Cc1cccc(N2CCN(C3(c4ccccc4)C(=O)c4ccccc4C3=O)CC2C)c1 (centres undefined) | · | · | ? | -28.8% | · | ·
Cc1ccc(-n2c(SCC(=O)O)nc3c(sc(=S)n3-c3ccc(C)c(C)c3)c2=O)cc1 | -1.0% | 3.7 | -9.5% | 11.8% | -5.4% | -9.5%
CCN(CCCNc1cc2c(c(N)c1S(=O)(=O)O)C(=O)c1ccccc1C2=O)c1ccccc1 | · | -13.9 | 18.4µM* | ? | · | ·
CCOc1ccccc1NC(=O)C(OC(=O)c1ccc(NC(=O)CC#N)cc1)c1ccccc1 (centres undefined) | 1.6% | -6.0 | ? | -26.1% | 11.9% | -16.9%
Cn1c(=O)[nH]c(=O)c2c1nc(N1CCCCCC1)n2CCOc1ccccc1 | 8.1% | 17.1 | 23.1µM* | -26.1% | 2.7% | -13.3%
CCCOc1ccc(/C=C/C(=O)OCC(=O)N(C)c2c(N)n(Cc3ccccc3)c(=O)[nH]c2=O)cc1OCC | 6.2% | 4.8 | 16.4µM* | ? | ? | 18.0%
Cc1nn(-c2ccccc2)c(N)c1N=Nc1cccnc1 | ? | 0.5 | ? | ? | -3.4% | -0.8%
CCCNC(=S)N1CCC(Cc2ccccc2)CC1 | 0.0% | ? | ? | ? | 1.3% | 10.8%
Cc1ccc(NS(=O)(=O)c2ccc3c(c2)C(C(C)C)C(=O)N3)cc1C (centres undefined) | 0.7% | · | 29.1µM* | ? | · | ·
Cc1cccc(COCC(Cc2ccccc2)N2CCN(C(=O)c3ccc(Cl)c(Cl)c3)CCC2=O)c1 (centres undefined) | -6.3% | -73.6* | ? | 20.6µM* | ? | ?
O=C(NCCc1ccccc1)C1CCCN(c2cnccn2)C1 (centres undefined) | 1.0% | 4.9 | -11.0% | -3.5% | -17.1% | -3.9%
CCN(C(=O)CSc1nc2cc(S(=O)(=O)N(CC)CC)ccc2n1CC)C1CCS(=O)(=O)C1 (centres undefined) | -0.9% | -5.8 | -7.4% | -1.6% | -69.7% | -3.2%
